In all, about 1,300 compounds went through this assay and about 270 (21%) were called active. How the calls were made is not given here. These entries were drawn from the full list. Entries with a potency or affinity are not part of this list.

This assay is described as follows: cytotoxicity in parental SK-MEL-5 melanoma cells – cell-based, CellTiter-Glo, cherry-picked, set 3, orthogonal assay for MITF inhibitor project, dose response (AID 493240). The settings on record: SK-MEL-5 viability, ATP luminescence (CellTiter-Glo), 24 h; series mostly up to 35 µM; activity change, negative = viability loss: at the top concentration.
In the case of `Cc1cc(C(=O)Nc2ccc([N+](=O)[O-])cn2)cs1`, the “activity change, negative = viability loss” value was 1.28% (inactive).

With `CCOC(=O)c1cc2sccc2n1CC(=O)N1c2ccccc2CC1C` (centres undefined), the “activity change, negative = viability loss” value was -48.5% (inactive).

As for `O=C(Nc1ccc2c(c1)OCCO2)c1cccc(Cl)c1Cl`, the “activity change, negative = viability loss” value is 6.72% (inactive).

As for `O=C(c1nnsc1S(=O)(=O)c1ccc(Cl)cc1)N1CCOCC1`, the “activity change, negative = viability loss” value was -10.9% (inactive).

Consider `CC(C)(CO)NC(=O)c1ccc2nc(Cc3cccc(Cl)c3)oc2c1`, for which the “activity change, negative = viability loss” value was 8.31% (inactive).

`COc1ccc2cc3cc(C(=O)NCCc4ccc(OC)c(OC)c4)oc3nc2c1`: the “activity change, negative = viability loss” value was -23.3% (inactive).

For `Cc1ccccc1C(=O)O/N=C(\N)c1ccc([N+](=O)[O-])cc1`, the “activity change, negative = viability loss” value is -4.23% (inactive).

With `Nc1ccc(-c2ncc(-c3ccccc3)o2)cc1`, the “activity change, negative = viability loss” value is -2.92% (inactive).

Regarding `CCOC(=O)CSC1=NC(=O)/C(=C\c2ccc(Cl)cc2)S1`, the “activity change, negative = viability loss” value was -52.8% (inactive).

For the compound `CCOC(=O)CSC1=NC(=O)/C(=C\c2ccc(OC(C)=O)cc2)S1`, the “activity change, negative = viability loss” value was -10.5% (inactive).

For the compound `CC(Oc1ccccc1)C(=O)Nc1nc(-c2ccccn2)cs1` (centres undefined), the “activity change, negative = viability loss” value was -18.7% (inactive).

In the case of `CC(C)(C)C1CCC(OC(=O)CN2CCCCC2)CC1` (centres undefined), the “activity change, negative = viability loss” value is -11.8% (inactive).

Consider `CC(O)CNC(=O)C1CCN(Cc2ccc(OCc3ccccc3)cc2)CC1` (centres undefined), for which the “activity change, negative = viability loss” value is -5.93% (inactive).

As to `Cc1cc(C(=O)CN2C(=O)c3ccccc3S2(=O)=O)c(C)n1-c1ccccc1`, the “activity change, negative = viability loss” value was -9.62% (inactive).

`O=C(N/N=C\c1cc(Br)ccc1O)c1ccc(S(=O)(=O)N2CCCCC2)cc1`: the “activity change, negative = viability loss” value is -30.4% (inactive).

Consider `COC(=O)[C@@H](C)NC(=O)c1ccc2oc(CCc3ccccc3)nc2c1`, for which the “activity change, negative = viability loss” value was 2.14% (inactive).

For the compound `O=C(Nc1nc2ccccc2s1)c1ccccc1[N+](=O)[O-]`, the “activity change, negative = viability loss” value is -11.7% (inactive).

For the compound `Cc1nc2nc(C)c(NS(=O)(=O)c3ccc4c(c3)CCCC4)c(=O)n2[nH]1`, the “activity change, negative = viability loss” value was 3.77% (inactive).

With `COc1ccc(/C=C2\SC(=O)N(CCCC(=O)Nc3cc(Cl)ccc3C(=O)O)C2=O)cc1`, the “activity change, negative = viability loss” value is -7.19% (inactive).

Take `CC(C)c1ccc(CNc2ncccn2)cc1`: the “activity change, negative = viability loss” value is 4.61% (inactive).

Regarding `COC(=O)c1ccc(/C=C(\C#N)C(=O)NC(C)c2ccccc2)cc1` (centres undefined), the “activity change, negative = viability loss” value was -23.5% (inactive).

Consider `Clc1ccc(-c2nc(-c3ccncc3)no2)c(Cl)c1`, for which the “activity change, negative = viability loss” value is 6.89% (inactive).

For `Cc1ccc(C2CC(C(F)(F)F)n3nc(C(=O)NCc4c(C)nn(C)c4C)c(Cl)c3N2)cc1` (centres undefined), the “activity change, negative = viability loss” value is -39.3% (inactive).

On to `Cc1nn(-c2ccccc2Cl)c(Cl)c1/C=N/Nc1cccc(C(=O)O)c1`, for which the “activity change, negative = viability loss” value was -8.47% (inactive).

In the case of `O=C(Nc1ccc(OC(F)(F)F)cc1)c1[nH]ncc1[N+](=O)[O-]`, the “activity change, negative = viability loss” value is 6.68% (inactive).

As for `C=CCNC(=O)Cn1nnc(-c2ccc(-c3ccc(OC)cc3)cc2)n1`, the “activity change, negative = viability loss” value was -0.141% (inactive).

For the compound `C=CCOc1ccc(/C=C2\SC(=S)N(CCC(=O)O)C2=O)cc1`, the “activity change, negative = viability loss” value was 13.3% (inactive).

Take `CCc1nc2oc3ccccc3c(=O)c2cc1C(=O)OC`: the “activity change, negative = viability loss” value was -4.67% (inactive).

As for `COc1ccc(S(=O)(=O)N2CCCCC2)cc1NC(=O)c1ccc([N+](=O)[O-])o1`, the “activity change, negative = viability loss” value was -35.1% (inactive).

On to `CCCCOC(=O)c1[nH]c(C)c(C(=O)OC)c1C`, for which the “activity change, negative = viability loss” value was -15.2% (inactive).

For the compound `Oc1ccc(CNc2ccccc2F)c2cccnc12`, the “activity change, negative = viability loss” value is -40.5% (inactive).

For `O=C(Cn1ncc(Cl)c(Cl)c1=O)c1ccc(Cl)cc1`, the “activity change, negative = viability loss” value is -28.3% (inactive).

As for `Nc1nnnn1/N=C/C(Br)=C/c1ccccc1`, the “activity change, negative = viability loss” value was -14.9% (inactive).

In the case of `Cc1ccsc1C(=O)OCC(=O)Nc1sccc1C(N)=O`, the “activity change, negative = viability loss” value was -4.08% (inactive).

In the case of `CN(C)c1nc(C=C(C#N)C#N)c(Cl)n1-c1ccc(F)cc1`, the “activity change, negative = viability loss” value was -72.3% (inactive).

For the compound `COc1ccc(/C=N/Nc2ccccn2)cc1OC`, the “activity change, negative = viability loss” value is 3.77% (inactive).

For the compound `COc1ccc(-c2cc(-c3ccccc3O)[nH]n2)cc1OC`, the “activity change, negative = viability loss” value is 5.33% (inactive).

For the compound `CCCCNC(=O)Nc1ccc(C2SCCS2)cc1`, the “activity change, negative = viability loss” value was -12.7% (inactive).

Turning to `CN(C)Cc1c(O)ccc2c1O/C(=C\C=C\c1ccccc1)C2=O`, the “activity change, negative = viability loss” value is 6.11% (inactive).

On to `Cc1nc2ccccn2c1C(=O)/C=C/c1cccc([N+](=O)[O-])c1`, for which the “activity change, negative = viability loss” value was 13.3% (inactive).

On to `O=C(/C=C/c1cccc([N+](=O)[O-])c1)n1cnc2ccccc21`, for which the “activity change, negative = viability loss” value was 23.4% (inactive).

Take `CCCOC(=O)c1ccc(NC(=O)C2CCCO2)cc1` (centres undefined): the “activity change, negative = viability loss” value was 11.9% (inactive).

For `O=C(Nc1nnc(Cc2ccccc2)s1)c1ccccc1`, the “activity change, negative = viability loss” value is 10% (inactive).

As to `CCOc1ccc(NC(=O)Nc2cccc(C(=O)O)c2)cc1`, the “activity change, negative = viability loss” value is -24.5% (inactive).

On to `Cc1ccc(O)c(NC(=O)c2ccc3c(c2)C(=O)N(CC(C)C)C3=O)c1`, for which the “activity change, negative = viability loss” value is -15.1% (inactive).

For the compound `CCN(CC)C(=O)CCCOc1ccc(Cl)cc1Cl`, the “activity change, negative = viability loss” value is -3.19% (inactive).

On to `O=C(O)c1cccc(N/N=C/c2cccs2)c1`, for which the “activity change, negative = viability loss” value is -4.73% (inactive).

Take `N#Cc1cc2c(nc1SC1CC(=O)N(c3ccccc3)C1=O)CCC2` (centres undefined): the “activity change, negative = viability loss” value was -10.3% (inactive).

Consider `CCOC(=O)c1nnn(-c2ccc([N+](=O)[O-])cc2[N+](=O)[O-])c1C`, for which the “activity change, negative = viability loss” value was -37.1% (inactive).

As to `Cc1ccc2nc3cc([N+](=O)[O-])cc([N+](=O)[O-])c3cc2c1`, the “activity change, negative = viability loss” value was -29.9% (inactive).

With `COc1ccc(Nc2oc(-c3ccc(OC)cc3)nc2C#N)cc1`, the “activity change, negative = viability loss” value was 8.58% (inactive).

With `Cc1cccc(-c2nc(C#N)c(NCc3ccco3)o2)c1`, the “activity change, negative = viability loss” value is 11.6% (inactive).

Take `COC(=O)c1c(C)[nH]c(/C=N/Nc2ccccc2)c1C`: the “activity change, negative = viability loss” value was -6.74% (inactive).

As to `OCCNc1c2ccccc2nc2c(F)c(F)c(F)c(F)c12`, the “activity change, negative = viability loss” value is -36.1% (inactive).

Turning to `FC(F)(F)Oc1ccc(-c2cn3cccnc3n2)cc1`, the “activity change, negative = viability loss” value was -0.472% (inactive).

`COc1ccc(NC(=O)Nc2ccc(F)c(F)c2)c(OC)c1`: the “activity change, negative = viability loss” value is 4.2% (inactive).

In the case of `Cc1ccc(-c2c[n+](Cc3ccc(Cl)cc3)c3n2CCC3)cc1`, the “activity change, negative = viability loss” value is -25.2% (inactive).

Turning to `Cc1ccc(-c2c[n+](Cc3cccc(Cl)c3)c3n2CCC3)cc1`, the “activity change, negative = viability loss” value was -18.5% (inactive).

`CC1CC(C)C[N+](=C2C=C(N3CCCC3)CC(C)(C)C2)C1` (centres undefined): the “activity change, negative = viability loss” value is -40.1% (inactive).

Turning to `COc1ccc(-c2noc(-c3cccs3)n2)cc1OC`, the “activity change, negative = viability loss” value is 4.3% (inactive).

Regarding `CCN(CC)S(=O)(=O)c1ccc(N2CCCC2)c(NC(=O)c2ccc([N+](=O)[O-])o2)c1`, the “activity change, negative = viability loss” value is -23.8% (inactive).

`O=C(Nc1cccnc1Cl)c1cc(-c2ccco2)on1`: the “activity change, negative = viability loss” value is -0.292% (inactive).

In the case of `CSc1nc(N)n2nc(-c3ccccc3)cc2n1`, the “activity change, negative = viability loss” value was -39.1% (inactive).

Take `COc1ccc(C(NC(C)=O)c2ccc3cccnc3c2O)c(OC)c1` (centres undefined): the “activity change, negative = viability loss” value is -15.9% (inactive).

For the compound `CC(=O)c1sc(N/N=C\c2ccc(N(C)C)cc2)nc1C`, the “activity change, negative = viability loss” value was 6.94% (inactive).

Consider `C(=N\Nc1cc(N2CCCCC2)ncn1)/c1ccco1`, for which the “activity change, negative = viability loss” value is 7.34% (inactive).

In the case of `COc1ccc(-c2csc(N(C)C(=O)c3ccco3)n2)cc1`, the “activity change, negative = viability loss” value is -3.54% (inactive).

Take `Cc1csc(N/N=C/c2ccc([N+](=O)[O-])cc2)n1`: the “activity change, negative = viability loss” value is -1.39% (inactive).

For the compound `CCOc1ccc(C(=O)N2CCc3ccccc32)cc1`, the “activity change, negative = viability loss” value was 13.3% (inactive).

Regarding `CC(=O)Oc1ccc(C)cc1-n1nc2ccccc2n1`, the “activity change, negative = viability loss” value is -20.8% (inactive).

`CC(=O)Cn1ncc(Br)c(Br)c1=O`: the “activity change, negative = viability loss” value was -30.7% (inactive).

As for `O=C(CCCN1C(=O)S/C(=C\c2ccccc2)C1=O)NNC(=O)c1ccccc1O`, the “activity change, negative = viability loss” value was -13.1% (inactive).

Take `O=C(CCCCl)NC(=S)Nc1ccc(N2CCOCC2)cc1`: the “activity change, negative = viability loss” value was -8.43% (inactive).

With `N/C(=N\OC(=O)Cc1cccs1)c1ccccc1`, the “activity change, negative = viability loss” value is 0.942% (inactive).

These data come from PubChem BioAssay AID493240 (Broad Institute, 2011).
